Each structure is given as a SMILES string. Results filed as inconclusive are left out. The source made the active and inactive calls. How the source made its calls: active means hit-call score of the fitted dose curve at least 0.9, where 1 is the maximum; inconclusive means response in the unintended direction; inactive means score below 0.9.

Chain of human Peroxisome Proliferator-activated Receptor delta (PPARd) Agonism, conducted at France lab site, PPARD (gene 5467) (Q03181 whole entry, looked up): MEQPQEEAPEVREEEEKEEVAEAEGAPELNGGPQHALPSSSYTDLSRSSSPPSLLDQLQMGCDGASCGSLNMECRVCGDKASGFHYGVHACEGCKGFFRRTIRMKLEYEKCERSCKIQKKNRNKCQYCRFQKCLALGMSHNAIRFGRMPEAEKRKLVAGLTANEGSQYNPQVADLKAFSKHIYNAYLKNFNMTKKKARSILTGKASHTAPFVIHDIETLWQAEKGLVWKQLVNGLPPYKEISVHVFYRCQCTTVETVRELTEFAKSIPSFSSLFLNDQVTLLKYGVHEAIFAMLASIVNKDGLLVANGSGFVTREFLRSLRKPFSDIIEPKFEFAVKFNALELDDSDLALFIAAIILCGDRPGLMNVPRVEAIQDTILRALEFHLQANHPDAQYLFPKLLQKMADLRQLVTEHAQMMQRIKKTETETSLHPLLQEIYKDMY

In this test the target is human Peroxisome Proliferator-activated Receptor delta (PPARd) Agonism, conducted at France lab site, PPARD (gene 5467) (UniProt Q03181). The test can be described thus: ERF_FR_NR_COA_hPPARD: Eurofins (ERF) Nuclear Receptor (NR) Functional Coactivator Assay for human Peroxisome Proliferator-activated Receptor delta (PPARd) Agonism, conducted at France lab site. The procedure:
ERF_FR_NR_COA_hPPARD is a biochemical, single-readout assay that uses extracted gene-proteins in a cell-free assay. Measurements were taken 2 hours after chemical dosing in a 384-well plate. See PPARdelta Human NHR Functional Agonist Coactivator Assay, Cerep.ERF_FR_NR_COA_hPPARD is an assay component calculated from the ERF_FR_NR_COA_hPPARD assay. It is designed to measure FRET using a type of binding reporter as detected by fluorescence intensity of GW0742 with fluorimetry technology.Data from the assay component ERF_FR_NR_COA_hPPARD was analyzed at the assay endpoint, ERF_FR_NR_COA_hPPARD, in the positive analysis fitting direction relative to DMSO as the negative control and baseline of activity. […]
Histidine-tagged-PPARdelta (Ligand Binding Domain, 1.7 ul/ml proteins) are mixed with 50 nM biotin-tagged-C33 coactivator and 0.4 ug fluorescence acceptor (anti-histidine antibody coupled-beads) in an incubation buffer containing 20 mM Hepes/NaOH (pH 7.4), 80 mM Nacl, 0.08% Tween 20 and 0.8 mM DTT and 0.08% BSA. […] Thereafter, fluorescence donor (streptavidin coupled-beads) is added at a final concentration of 0.4 ug. Following 120 min incubation at 22C, the signal is measured at lambdaex=680 nm and lambdaem=520 and 620 nm using a microplate reader (EnVision, Perkin Elmer). The results are expressed as a percent of the control response to […] nM GW 0742. […]
`O=C(O)CCC(F)(F)C(F)(F)C(F)(F)F`: the compound was classed as inactive.
In the case of `CC(C)(Oc1ccc(C(=O)c2ccc(Cl)cc2)cc1)C(=O)O`, the compound was classed as inactive.

Values taken from PubChem BioAssay AID2284387 (EPA ToxCast).
